Data published in PubChem BioAssay (NCATS).
Several values for one entry are separate records, joined by “and”; a condition that tells them apart may be missing. Identical values can stand only once. Results filed as inconclusive are left out. A call without a number means that no potency is given here. Activity calls are given as the source filed them. Calls come from the whole dose curve; as a rule, active = well fitted curve in the direction sought with a large enough effect; inconclusive = small, poorly fitted or top-dose-only effect, or another doubt; inactive = no such curve, though single readings can be large; an effect the other way counts as inactive or inconclusive.

Tests used:
[1] = qHTS of pediatric cancer cell lines to identify multiple opportunities for drug repurposing: Primary screen for SJ-GBM2 cells (AID 1347091); note: potency is the fitted concentration of half-maximal effect
Outline: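 Eight- or eleven-point concentration series, 48 h treatment at 37 degrees C in growth media; readout CellTiter-Glo luminescence. Potency and efficacy were taken from the concentration-response curves.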

[2] = qHTS of pediatric cancer cell lines to identify multiple opportunities for drug repurposing: Primary screen for SK-N-MC cells (AID 1347093); note: potency is the fitted concentration of half-maximal effect
Outline: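 Metabolically active cells were quantified by ATP-dependent luminescence (CellTiter-Glo, 15 min at room temperature) following 48 h treatment. Cells had been plated at 500-1,000 per well and settled for 5 h beforehand.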

[3] = qHTS of pediatric cancer cell lines to identify multiple opportunities for drug repurposing: Primary screen for BT-37 cells (AID 1347094); note: potency is the fitted concentration of half-maximal effect
Outline: (§1)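 Plated cells (500-1,000 per well, growth media) were allowed to settle for 5 hours, treated with compound dilutions for 48 hours, then lysed with CellTiter-Glo for 15 min at room temperature before luminescence reading.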

[4] = qHTS of pediatric cancer cell lines to identify multiple opportunities for drug repurposing: Primary screen for NB-EBc1 cells (AID 1347095); note: potency is the fitted concentration of half-maximal effect
Outline: as §1

[5] = qHTS of pediatric cancer cell lines to identify multiple opportunities for drug repurposing: Primary screen for U-2 OS cells (AID 1347096); note: nearly all actives have a fitted effect of over 50% in size
Outline: (§2)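 Cells (500-1,000/well) in growth media were settled 5 h at 37 degrees C, then given compounds for 48 h. Viability was read as CellTiter-Glo luminescence. Primary runs used MIPE at 11 points (0.78 nM-46 µM) and NPC at 8 points (0.59 nM-46 µM); follow-ups used 11 points.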

[6] = qHTS of pediatric cancer cell lines to identify multiple opportunities for drug repurposing: Primary screen for SK-N-SH cells (AID 1347098); note: nearly all actives have a fitted effect of over 65% in size; note: potency is the fitted concentration of half-maximal effect
Outline: (§3)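 Cells (500-1,000/well) rested 5 h, then received compounds for 48 h; metabolically active cells were measured by CellTiter-Glo luminescence. Final concentrations spanned up to 46 µM (MIPE, 11-point) or 0.59 nM-46 µM (NPC, 8-point) in primary screens, 11-point in follow-ups.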

[7] = qHTS of pediatric cancer cell lines to identify multiple opportunities for drug repurposing: Primary screen for NB1643 cells (AID 1347099); note: nearly all actives have a fitted effect of over 50% in size; note: potency is the fitted concentration of half-maximal effect
Outline: as §1

[8] = qHTS of pediatric cancer cell lines to identify multiple opportunities for drug repurposing: Primary screen for LAN-5 cells (AID 1347100); note: potency is the fitted concentration of half-maximal effect
Outline: as §2

[9] = qHTS of pediatric cancer cell lines to identify multiple opportunities for drug repurposing: Primary screen for BT-12 cells (AID 1347101); note: nearly all actives have a fitted effect of over 25% in size; note: potency is the fitted concentration of half-maximal effect
Outline: as §3

[10] = qHTS of pediatric cancer cell lines to identify multiple opportunities for drug repurposing: Primary screen for Rh18 cells (AID 1347102); note: nearly all actives have a fitted effect of over 65% in size; note: potency is the fitted concentration of half-maximal effect
Outline: as §2

[11] = qHTS of pediatric cancer cell lines to identify multiple opportunities for drug repurposing: Primary screen for RD cells (AID 1347104); note: nearly all actives have a fitted effect of over 55% in size; note: potency is the fitted concentration of half-maximal effect
Outline: as §1

[12] = qHTS of pediatric cancer cell lines to identify multiple opportunities for drug repurposing: Primary screen for MG 63 (6-TG R) cells (AID 1347105); note: nearly all actives have a fitted effect of over 50% in size; note: potency is the fitted concentration of half-maximal effect
Outline: as §1

[13] = qHTS of pediatric cancer cell lines to identify multiple opportunities for drug repurposing: Primary screen for control Hh wild type fibroblast cells (AID 1347106);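 note: series mostly up to about 46 µM; a drop in luminescence marks cytotoxicity and a rise apparent proliferation; nearly all actives have a fitted effect of over 55% in size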
Outline: as §2

[14] = qHTS of pediatric cancer cell lines to identify multiple opportunities for drug repurposing: Primary screen for Rh30 cells (AID 1347107); note: series mostly up to about 46 µM; nearly all actives have a fitted effect of over 75% in size
Outline: as §2

[15] = qHTS of pediatric cancer cell lines to identify multiple opportunities for drug repurposing: Primary screen for Rh41 cells (AID 1347108); note: nearly all actives have a fitted effect of over 70% in size; note: potency is the fitted concentration of half-maximal effect
Outline: as §1

[16] = qHTS of pediatric cancer cell lines to identify multiple opportunities for drug repurposing: Primary screen for A673 cells (AID 1347092); note: potency is the fitted concentration of half-maximal effect; nearly all actives have a fitted effect of over 45% in size
Outline: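 Titration-based qHTS on A673 cells: MIPE compounds spanned 11 points (0.78 nM to 46 µM final), NPC compounds 8 points (0.59 nM to 46 µM final). Viability after 48 h was measured by ATP luminescence.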

[17] = qHTS of pediatric cancer cell lines to identify multiple opportunities for drug repurposing: Primary screen for OHS-50 cells (AID 1347103); note: nearly all actives have a fitted effect of over 40% in size; note: potency is the fitted concentration of half-maximal effect
Outline: as §3

[18] = qHTS of pediatric cancer cell lines to identify multiple opportunities for drug repurposing: Primary screen for Saos-2 cells (AID 1347097); note: nearly all actives have a fitted effect of over 40% in size; note: potency is the fitted concentration of half-maximal effect
Outline: as §1

[19] = qHTS of pediatric cancer cell lines to identify multiple opportunities for drug repurposing: Confirmatory screen for A673 cells (AID 1347110);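 note: cells exposed to compound for 48 h before the viability read; nearly all actives have a fitted effect of over 65% in size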; note: potency is the fitted concentration of half-maximal effect
Outline: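 Forty-eight-hour viability assay. Follow-up compounds ran at 11-point dilutions; positive control bortezomib at 2.3 uM final, neutral control DMSO.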

[20] = qHTS of pediatric cancer cell lines to identify multiple opportunities for drug repurposing: Confirmatory screen for NB1643 cells (AID 1347109); note: potency is the fitted concentration of half-maximal effect; nearly all actives have a fitted effect of over 45% in size
Outline: as §2

SMILES | Potency [1] | Potency [2] | Potency [3] | Potency [4] | Potency [5] | Potency [6] | Potency [7] | Potency [8] | Potency [9] | Potency [10] | Potency [11] | Potency [12] | Potency [13] | Potency [14] | Potency [15] | Potency [16] | Potency [17] | Potency [18] | Potency [19] | Potency [20]
CCN(CC)CCCC(C)Nc1nc(C)cc(Nc2ccc3nc(C)cc(N)c3c2)n1 (configuration not stated) | inactive | inactive | inactive | inactive | inactive | inactive | inactive | inactive | inactive | inactive | inactive | inactive | inactive | inactive | inactive |  |  |  |  | 
CCOC(=O)N1CCC(=C2c3ccc(Cl)cc3CCc3cccnc32)CC1 | 23.5 µM (active) |  |  | 20.9 µM (active) | inactive | 30.7 µM (active) |  |  |  |  | 29.9 µM (active) | 13.3 µM (active) | inactive |  | 23.5 µM (active) and 23.7 µM (active) | 23.5 µM (active) and 26.6 µM (active) | 24.3 µM (active) and 21.9 µM (active) |  |  | 
Cc1cccc(-c2[nH]c(C(C)(C)C)nc2-c2ccc3nccnc3c2)n1 | 8.33 µM (active) | 10.5 µM (active) | 19.3 µM (active) |  |  |  | 16.6 µM (active) |  | 24.3 µM (active) |  |  | inactive | inactive | inactive | 2.96 µM (active) |  | 6.11 µM (active) | 1.66 µM (active) |  | 
Cc1cc([C@@H](C)Nc2ccccc2C(=O)O)c2nc(N3CCOCC3)cc(=O)n2c1 | 13.6 µM (active) | 0.191 µM (active) | 55.9 µM (active) | 24.1 µM (active) | inactive | 9.87 µM (active) | 6.05 µM (active) | 34 µM (active) |  | 12.1 µM (active) | 12.1 µM (active) | 1.71 µM (active) | inactive |  | 8.55 µM (active) |  | 2.22 µM (active) | 9.59 µM (active) |  | 
CS(=O)(=O)c1ccc(C(=O)Nc2ccc(Cl)c(-c3ccccn3)c2)c(Cl)c1 | inactive | 2.64 µM (active) | inactive | inactive | inactive | inactive |  | inactive |  | inactive | inactive |  | inactive | inactive |  |  | inactive |  | inactive | 
CCCCNc1cc(C(=O)O)cc(S(N)(=O)=O)c1Oc1ccccc1 | inactive | inactive | inactive | inactive | inactive | inactive | inactive | inactive | inactive | inactive | inactive | inactive | inactive | inactive | inactive |  | inactive | inactive |  | 
O=C(Nc1cccnc1)N1CCC(Cc2cccc(Oc3ccc(C(F)(F)F)cn3)c2)CC1 | 18.7 µM (active) |  |  |  | inactive | inactive | inactive |  | 10.9 µM (active) | inactive |  | inactive | inactive |  | inactive | 11.8 µM (active) | 10.9 µM (active) |  |  | 
CNC(=O)c1ccccc1Sc1ccc2c(/C=C/c3ccccn3)n[nH]c2c1 | 5.31 µM (active) | 2.99 µM (active) |  | 1.5 µM (active) |  |  |  |  | 17.4 µM (active) | 10.6 µM (active) | inactive |  |  | inactive |  |  | 17.4 µM (active) | 13.3 µM (active) |  | 
CN1CCN(CCCN2c3ccccc3Sc3ccc(C(F)(F)F)cc32)CC1 | 18.7 µM (active) | 1.05 µM (active) |  |  | inactive | 12.2 µM (active) and 7.64 µM (active) | 3.32 µM (active) | 16.6 µM (active) | 24.6 µM (active) and 21.7 µM (active) | inactive | 26.6 µM (active) and 18.7 µM (active) |  |  | inactive | inactive |  | 27.6 µM (active) and 19.3 µM (active) | 18.7 µM (active) | 26.1 µM (active) | 23.3 µM (active)
CCCCCCCc1ccc(CCc2cccc(O)c2C(=O)O)cc1 | 23.5 µM (active) | 9.35 µM (active) |  |  | inactive |  | inactive | inactive |  | inactive |  |  | inactive |  |  |  |  | inactive |  | 
OCCn1cc(-c2cnc3nnn(Cc4ccc5ncccc5c4)c3n2)cn1 | 0.0059 µM (active) | inactive |  | inactive | inactive | inactive | inactive | inactive | inactive | inactive | inactive | inactive | inactive | inactive |  |  | inactive | inactive |  | 
COc1ccc(C2=N[C@H](c3ccc(Cl)cc3)[C@H](c3ccc(Cl)cc3)N2C(=O)N2CCNC(=O)C2)c(OC(C)C)c1 | 14.8 µM (active) | 2.64 µM (active) | 7.69 µM (active) | 0.743 µM (active) |  | 3.83 µM (active) | 2.64 µM (active) | 2.35 µM (active) | 24.3 µM (active) | 5.26 µM (active) |  |  | inactive |  | 18.7 µM (active) |  |  | 23.5 µM (active) |  | 
Clc1cccc(Cl)c1NC1=NCCN1 | inactive | inactive | inactive | inactive | inactive | inactive | inactive | inactive | inactive | inactive | inactive | inactive | inactive | inactive | inactive |  | inactive | inactive |  | 
O=C(Nc1nc2ccccc2n1CCN1CCOCC1)c1cccc([N+](=O)[O-])c1 | 14.8 µM (active) | 3.32 µM (active) | 7.69 µM (active) | 7.43 µM (active) | inactive | 24.1 µM (active) | 7.43 µM (active) | 3.72 µM (active) | 21.7 µM (active) |  |  |  | inactive |  | 18.7 µM (active) |  | 9.68 µM (active) |  |  | 
CCOC(=O)C1=C[C@]2(CC)CCCN3CCc4c(n1c1ccccc41)[C@@H]32 | inactive | 13.2 µM (active) | inactive | inactive | inactive |  | inactive |  | inactive | inactive |  |  | inactive | inactive | inactive |  | 24.3 µM (active) |  |  | 
